High-throughput results from PubChem BioAssay.
BJeLR viability – MLPCN primary cell-based screen for lethality selective to Ras in HRASV12 cells; BJeLR (HRASV12) viability, CellTiter-Glo ATP luminescence, 48 h; inhibition, % (no concentration beside the values); hit rate 0.17% among 300,000; AID 1554, 2009; in the data active = inhibition above about 50%
RN4220 kill – growth inhibition of S. aureus RN4220, primary screen, OD600. inhibition, % (no concentration beside the values). 16 h. hit rate 0.33% among 330,000; in the data active = inhibition above about 85%;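 also: plate controls were untreated cells for no effect and reference antibiotic for full effect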
MazEF act – activators of E. coli MazEF toxin-antitoxin RNase, primary screen, biochemical, fluorescence, uHTS; FAM/BHQ RNA-DNA oligo cleavage fluorescence, 5 h; activation, % at 20 µM; hit rate 0.32% among 350,000; in the data active = activation above about 50%
Target sequence (P0AE70 whole entry, looked up): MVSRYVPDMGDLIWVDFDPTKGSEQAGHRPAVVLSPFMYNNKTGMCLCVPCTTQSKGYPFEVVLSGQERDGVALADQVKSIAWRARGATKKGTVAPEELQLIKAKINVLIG
ugtP null kill – growth inhibition of ugtP-null S. aureus, primary screen, RN4220 ugtP deletion, OD600. 16 h. growth inhibition, % (test concentration not listed). hit rate 0.54% among 330,000; in the data active = growth inhibition above about 68%;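 also: plate controls were untreated wells for no effect and antibiotic for full effect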
SSB-PriA inh – inhibitors of Klebsiella pneumoniae PriA binding to SSB C-terminal tail, primary screen, biochemical, AlphaScreen | PriA–SSB C-terminal tail interaction (Klebsiella pneumoniae) | hit rate 0.6% among 430,000 | inhibition, % at 33 µM | AlphaScreen SSBct-PriA binding, biotinylated peptide; in the data active = inhibition mostly above about 37%, no sharp cut-off; inactive = mostly below about 20%;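 also: plate controls were negative control peptide for no effect and reference peptide for full effect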
* marks the source's active call; other numbers are inactive results; i = inactive; . = no result shown; + = active, no number; ! = not confirmed by another sample. The list is not random: actives were taken first. Their share in the collection is about 1.2%.

SMILES | BJeLR viability | RN4220 kill | MazEF act | ugtP null kill | SSB-PriA inh
Cn1ncc(N=Cc2c(O)ccc3ccccc23)c1C(=O)Nc1cccc(Cl)c1 | -3 | 6 | 360* | -6 | -6
CN(C)c1ccc(/C=C(/NC(=O)c2ccccc2)C(=O)NCCCn2ccnc2)cc1 | -8 | 4 | 74* | 8 | 12
Cc1cc2nc(/C=C/c3cccnc3)[nH]c2cc1C | 53* | 0 | 7 | -2 | -20
Cc1ccc2c(c1)[C@H]1[C@H](CO2)[C@H](c2ccccc2)[C@]2(C)C(=O)N(Cc3ccc(F)cc3)CC(=O)N12 | . | . | 310* | . | 3
COc1ccc(C)cc1S(=O)(=O)NCCc1ccc(N2CCCC2)cc1 | . | . | . | . | 22
CCOc1ccc(C=Nc2cccc3ncccc23)cc1 | -8 | -2 | 6 | -5 | 77*
CCCOc1ccccc1NC(=Nc1nc(C)cc(C)n1)NC(=O)COc1ccc(OC)cc1 | . | . | . | . | -5
O=c1[nH]c(-c2ccccc2)ncc1OCc1ccccc1 | . | . | 2 | . | -5
CSc1ccc(/C=N/NC(=O)CN2CCN(Cc3ccc(Cl)cc3)CC2)cc1 | -18 | . | 95* | . | .
COc1ccc(Br)cc1CNc1ccc(O)cc1 | . | -6 | 4 | 0 | 38
COc1ccc(-c2c(C#Cc3ccsc3)c3cc(Br)ccc3n2C)cc1 | . | 3 | -13 | -9 | -13
CN(C)CCCN(C(=O)C1COc2ccccc2O1)c1nc2ccc(F)cc2s1 (stereo unspecified) | 2 | 5 | 7 | -2 | -11
Cc1ccccc1NCc1ccc(O)c2ncccc12 | -1 | 1 | 1 | -10 | 97*
COc1cc(OC)cc(-c2c(C#Cc3ccsc3)c3cc(-c4ccc5cc[nH]c5c4)ccc3n2C)c1 | . | -10 | 14 | -13 | 21
COc1ccc2[nH]cc(S(=O)(=O)c3ccc(F)cc3)c(=O)c2c1 | -4 | -1 | -9 | -14 | 104*
CCOc1cc(/C=C2\COc3ccccc3C2=O)cc(Br)c1OCC(=O)N(C)C | 65* | 24 | 6 | 19 | 10
CC(=O)c1ccc(N2C(=O)C3C(C2=O)C(C(=O)c2ccc(Cl)cc2)N2CCCC32)cc1 (stereo unspecified) | . | 7 | i | 10 | 0
COc1ccccc1NC(=O)c1ccc([N+](=O)[O-])cc1[N+](=O)[O-] | 1 | -2 | -4 | 6 | 8
CCOC(=O)c1cc(NC(=O)C2C3CCC(O3)C2C(=O)O)cc(C(=O)OCC)c1 (stereo unspecified) | 14 | -1 | -4 | -6 | 53*
c1cc(CNc2ccc3c(c2)OCO3)ccn1 | 0 | 0 | 3 | 2 | 23
COc1cc(C)ccc1OCCOCCOc1cccc2ccc(C)nc12 | 7 | -5 | -5 | -2 | -5
CCc1ccc(S(=O)(=O)N=C2C=C(Nc3ccc(O)cc3)C(=O)c3ccccc32)cc1 | . | . | . | . | 95*
Clc1cc(-c2ccccn2)nc(-c2ccccn2)c1 | . | . | . | . | 64*
O=C(Nc1ccc(Nc2ccccc2)cc1)C(=O)c1c[nH]c2ccccc12 | . | . | . | . | 48*
Nc1nc2ccc(C(=O)O)cc2s1 | . | . | . | . | 89*!
SMILES | BJeLR viability | RN4220 kill | MazEF act | ugtP null kill | SSB-PriA inh
C=CCSc1nnc(NC(=O)C2CSC3(C)CCC(=O)N23)s1 (stereo unspecified) | 10 | 5 | -2 | 1 | -10
N#Cc1nc(COc2ccc(-c3ccccc3)cc2)oc1N1CCCC1 | . | . | . | . | 54*
CCSC1=N/C(=C\c2ccc3c(c2)OCO3)C(=O)S1 | 4 | 19 | -2 | 15 | -8
O=C(CSc1cccc2cccnc12)Nc1cc(Cl)cc(Cl)c1 | . | . | . | . | 57*
C[C@H](Nc1ccc(C(F)(F)F)cc1[N+](=O)[O-])C(=O)O | 4 | 4 | 9 | -4 | -8
CCCSc1cc(N2CCN(C)CC2)nc(-c2ccc(OC)cc2)n1 | -4 | -8 | 0 | 100* | 18
COc1cccc(NC(=O)C2C3C=CC4(O3)C2C(=O)N(CCCN2CCCC(C)C2)C4C(=O)NC2CCCCC2C)c1 (stereo unspecified) | -9 | 5 | 10 | 4 | -3
COc1ccc(OC)c(N=Cc2c(O)c3ccccc3oc2=O)c1 | -3 | 3 | 78* | 10 | -8
COc1ccc(N2C(=O)NC(=O)/C(=C\c3cn(C)c4ccccc34)C2=O)cc1 | 8 | 1 | 290* | -12 | -7
CCOC(=O)/C(=C\c1ccccc1)C(=O)c1cc(C(C)=O)c(Nc2ccccc2)s1 | 6 | -2 | -9 | 6 | -3
COc1cc(Cc2cc(N)nc(N)n2)cc(OC)c1OC | -1 | 98* | 7 | 100* | -22
O=C1OC(CN2CCOCC2)CN1N=Cc1ccc([N+](=O)[O-])o1 (stereo unspecified) | . | 100* | 7 | 100* | 7
C=CCSC1=N/C(=C\c2cc(OC)c3c(c2)OCO3)C(=O)S1 | -3 | . | 518* | . | -25
Cc1cccc(Nc2nc(N)c([N+](=O)[O-])c(N3CC(C)OC(C)C3)n2)c1 (stereo unspecified) | 3 | 3 | 3 | 9 | 23
CCCCCn1c(=O)c(C(=O)Nc2ccccc2Cl)c(O)c2ccccc21 | 5 | 5 | 7 | 23 | -10
COc1cccc(S(=O)(=O)N2CCN(c3ccccc3F)CC2)c1 | 0 | 4 | 4 | 5 | -31
COc1ccc2nc(N3CCCCC3)c(/C=C3\SC(=S)NC3=O)cc2c1 | -8 | 77 | 4 | 73 | 6
Cc1ccc(-n2nnc(-c3nc(-c4ccc(Br)cc4)cs3)c2N)cc1Cl | . | . | . | . | -9
COc1ccc(-c2ccc(/C=C3/SC(N4CCOCC4)=NC3=O)o2)cc1 | . | . | . | . | -12
Cc1ccc(-c2csc(-n3ncc(C#N)c3N)n2)cc1 | . | . | . | . | 3
Cn1c(SCc2ccccc2)nc(N)c(N=O)c1=O | 4 | -4 | 0 | 95* | -27
c1ccc2c(CNc3ccc(CNc4ncn[nH]4)cc3)cccc2c1 | 5 | -11 | 12 | -19 | 40*
O=C(Nc1ccccc1)Nc1nc(C(=O)O)cs1 | . | . | . | . | 63*
Cc1ccc(NS(=O)(=O)c2cccc(C(=O)NNC(=O)NC3CCCCC3)c2)c(C)c1 | 9 | 4 | 2 | 2 | 1
C=CCn1c(SCC(=O)NC2CCCC2)nc2sc(C)cc2c1=O | -17 | 1 | -10 | 5 | -8
CCCc1nnsc1C(=O)N(CC(F)(F)F)C1CCOCC1 | . | . | . | . | 5
CC(C)=CCc1c(O)ccc2c1OC(c1ccc(O)c(O)c1)CC2=O (stereo unspecified) | 4 | 0 | 86* | 2 | 5
COc1ccc(NC(=S)NN=C2CC(C)(C)Oc3ccc(O)cc32)cc1 | . | . | . | . | 47*
